The GenesisPotency data set
Fewer than 10 of roughly 1,300 compounds were called active. Another 3% or so got no clear call; they are omitted. Calls come from the whole dose curve; as a rule, active = well fitted inhibition curve with a large enough effect; inconclusive = small, poorly fitted or top-dose-only effect; inactive = flat fitted curve, though single readings scatter. Only a sample is shown.

system: T1, ; assay: qHTS of Trypanosoma Brucei Inhibitors: LOPAC Validation (AID 624147)
T1 sequence (whole entry): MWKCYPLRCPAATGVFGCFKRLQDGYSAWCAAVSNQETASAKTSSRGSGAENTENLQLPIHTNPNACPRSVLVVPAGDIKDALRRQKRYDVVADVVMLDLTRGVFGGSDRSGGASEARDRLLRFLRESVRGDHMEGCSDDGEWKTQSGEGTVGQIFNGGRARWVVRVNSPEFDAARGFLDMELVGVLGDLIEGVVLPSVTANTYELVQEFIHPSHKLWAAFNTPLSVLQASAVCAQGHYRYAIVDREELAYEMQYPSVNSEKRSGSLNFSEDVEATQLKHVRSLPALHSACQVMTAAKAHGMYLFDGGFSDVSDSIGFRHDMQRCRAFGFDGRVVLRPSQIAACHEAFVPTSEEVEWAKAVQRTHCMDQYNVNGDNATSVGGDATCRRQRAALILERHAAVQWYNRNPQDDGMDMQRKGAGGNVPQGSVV

Compound | outcome
N.N.[Cl][Pt][Cl] | active
